Reference: PubChem BioAssay (NCI)
About 83,000 compounds went through this panel and 20% of them were active in at least one assay; those are over-represented in the sample as a whole.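 Single-dose data. Exposure time 48 hours. Values below 10 considered active.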 Values without a mark were called inactive. The source made the active and inactive calls.

Columns and labels:
Test in all cases: NCI-60 one-dose screen, 48 h (100 = growth as untreated, 0 = no growth, -100 = all killed)
[1] = system: HCT-15 colon; settings: 10 µM unless noted
[2] = system: HT29 colon; settings: 10 µM unless noted
[3] = system: SNB-75 CNS; settings: 10 µM unless noted
[4] = system: SNB-19 CNS; settings: 10 µM unless noted
[5] = system: U251 CNS; settings: 10 µM unless noted
[6] = system: PC-3 prostate; settings: 10 µM unless noted
[7] = system: UACC-62 melanoma; settings: 10 µM unless noted
[8] = system: LOX IMVI melanoma; settings: 10 µM
[9] = system: SK-MEL-28 melanoma; settings: 10 µM unless noted
[10] = system: SK-MEL-2 melanoma; settings: 10 µM unless noted
[11] = system: EKVX NSCLC; settings: 10 µM unless noted
[12] = system: SN12C renal; settings: 10 µM unless noted
[13] = system: UO-31 renal; settings: 10 µM unless noted
[14] = system: TK-10 renal; settings: 10 µM unless noted
[15] = system: ACHN renal; settings: 10 µM unless noted
[16] = system: CAKI-1 renal; settings: 10 µM unless noted
[17] = system: A498 renal; settings: 10 µM unless noted
[18] = system: CCRF-CEM leukemia; settings: 10 µM unless noted
[19] = system: SK-MEL-5 melanoma; settings: 10 µM unless noted
[20] = system: MOLT-4 leukemia; settings: 10 µM unless noted

| Structure (SMILES) | growth [1] | growth [2] | growth [3] | growth [4] | growth [5] | growth [6] | growth [7] | growth [8] | growth [9] | growth [10] | growth [11] | growth [12] | growth [13] | growth [14] | growth [15] | growth [16] | growth [17] | growth [18] | growth [19] | growth [20] |
| --- | --- | --- | --- | --- | --- | --- | --- | --- | --- | --- | --- | --- | --- | --- | --- | --- | --- | --- | --- | --- |
| COc1ccc(C(=O)/C=C/c2c(F)cccc2Cl)cc1S(N)(=O)=O | -11.9% (active) | 8.46% (active) | 29.7% | 19.6% | -86.8% (active) | 18.8% | 15.4% | -69.1% (active) | -4.35% (active) | 25.1% | 8.71% (active) | 12.8% | 0.59% (active) | 27.4% | -13.8% (active) | 16.4% | 74% | 6.01% (active) | – | – |
| C/C(=N\Nc1ccc(S(N)(=O)=O)cc1)c1ccc(N=Nc2c(Nc3ccccc3)[nH][nH]c2=O)cc1 | 36.7% | 4.54% (active) | 21% | -5.15% (active) | -46.7% (active) | 20% | -40.7% (active) | -41.2% (active) | -54.1% (active) | -51.9% (active) | 62.5% | -12.9% (active) | 86.1% | 71.9% | 42.4% | 77.1% | 35.2% | 3.59% (active) | – | – |
| COc1ccc(C2=NN(C(C)=O)C(c3ccc(OCc4ccc(Cl)cc4)c(OC)c3)C2)cc1OC (centres undefined) | 27.9% | 40.1% | 61.3% | 51.4% | 46.8% | 23.6% | – | – | 56.8% | 44.1% | 46.3% | 43.2% | 22.4% | 44.1% | 42.9% | 47.2% | 64.9% | 50.1% | -9.52% (active) | 20.5% |
| COc1ccc(C(=O)/C=C/c2ccccc2Br)cc1S(N)(=O)=O | -91.5% (active) | -17.2% (active) | 34.1% | 1.44% (active) | -95.6% (active) | 21% | 34.4% | -89.9% (active) | -27.7% (active) | 81.2% | -80.2% (active) | -25.6% (active) | -65.2% (active) | 3.43% (active) | -97% (active) | 11.8% | 93.3% | 6.96% (active) | – | – |
| COc1ccc(-c2nnc3ccc(N/N=C/c4ccc(O)cc4)nn23)cc1 | 26.7% | 87.4% | 53.6% | 67.5% | 67.6% | 40.5% | 58.8% | -54.8% (active) | 69.1% | 73.2% | 37.8% | 42.3% | 30.3% | 38.9% | 43.5% | 21.5% | 91.9% | 14.1% | – | – |
| COc1ccc(-c2nnc3ccc(N/N=C/c4ccc(C)cc4)nn23)cc1 | 50% | 82.6% | -38.6% (active) | 92.6% | 44.9% | 72.2% | 88.9% | 23.7% | 93.6% | 108% | 68.2% | 76.9% | 33.5% | 82.7% | 59% | 54.6% | 109% | 91.8% | – | – |
| CCN1CCN(Cc2ccc(C(=O)Nc3cccc(C#Cc4cccc5[nH]nc(N)c45)c3)cc2C(F)(F)F)CC1 | -87.6% (active) | -10.5% (active) | -62% (active) | -88.7% (active) | -94.6% (active) | -14% (active) | -74.7% (active) | -92.6% (active) | -95% (active) | -80.7% (active) | -93.1% (active) | -76.1% (active) | -94.2% (active) | -94.2% (active) | -98.2% (active) | -91.7% (active) | -84.6% (active) | 3.6% (active) | – | – |
| CC(=O)c1c(N)c(C#N)cn1-c1ccc(Cl)cc1Cl | 99.5% | 106% | 90.5% | 102% | 98% | 90.8% | – | – | 106% | 90.4% | 93.8% | 100% | 68.4% | 160% | 102% | 97.1% | 112% | 99.3% | 98.8% | 102% |
| O=S(=O)(Nc1cccc(-n2cnc3cc(-c4ccc(O)cc4)ccc32)c1)C1CC1 | 27.2% | 16.7% | -22.3% (active) | 37.7% | 17.6% | 40% | – | – | 43.6% | 51.7% | 46.4% | 34.8% | 21% | 65% | 21.3% | 18.9% | 30.6% | 23.6% | 12.6% | 13.7% |
| N#Cc1c(NCc2ccccc2)n[nH]c1Nc1ccccc1 | 42.4% | 84.3% | 57.4% | 54.8% | 45.9% | 40.1% | 64.9% | 58.4% | 79.1% | 20.7% | 52.8% | 50.8% | 38.5% | 75.5% | 38.1% | 33.4% | 79% | 18.3% | – | – |
| CCOP(=O)(OCCCl)c1nc(-c2ccc(C)cc2)oc1NCc1ccccc1 (centres undefined) | 57.6% | 81.7% | 69.9% | 65.8% | 74.6% | 44.4% | – | – | 108% | 87% | 67.2% | 70.4% | 52.5% | 100% | 80% | 49.5% | 99.3% | 72.4% | 84.8% | 43.6% |
| Cc1ccc(-c2nnc3ccc(N/N=C/c4ccccc4)nn23)cc1 | 69.2% | 118% | -17% (active) | 86.6% | 75.1% | 89.3% | 98.4% | 47.5% | 95.7% | 102% | 76.9% | 101% | 84.5% | 104% | 95.4% | 83.3% | 105% | 88.8% | – | – |
| COc1ccc(C(=O)/C=C/c2cccc3ccccc23)cc1S(N)(=O)=O | -65.3% (active) | -39.5% (active) | 51.2% | 10.5% | -93.9% (active) | 12.8% | -58% (active) | -84.2% (active) | -50.8% (active) | 45.8% | -6.08% (active) | 6.92% (active) | -68.9% (active) | 22.6% | -27.1% (active) | 13.9% | 107% | 4.74% (active) | – | – |
| COc1ccc(C(=O)/C=C/c2cccc(Cl)c2)cc1S(N)(=O)=O | -89.9% (active) | 0.678% (active) | 29.5% | 0.182% (active) | -97.1% (active) | 31.7% | -3.37% (active) | -87.4% (active) | -25.7% (active) | 80.9% | -73.5% (active) | -25.3% (active) | -67.6% (active) | -86.1% (active) | -89.3% (active) | -9.94% (active) | 111% | – | – | – |
| O=C(NNc1nc2cc(F)ccc2n2c(C(=O)N3CCN(C4CC4)CC3)ccc12)c1ncccn1 | 10.5% | 39% | 73.3% | 30.7% | 16.8% | 49% | 9.28% (active) | 13.7% | 30.8% | 57% | 22.8% | 27% | 14.8% | 30.2% | 12.2% | 17.7% | 75.9% | 13.4% | – | – |
| O=C1C(=Nc2ccc(F)c(Cl)c2)c2cccc3cccc1c23 | 8.52% (active) | 5.96% (active) | 66.5% | 71.2% | 24.7% | 77.9% | 52.8% | 46.9% | 57.9% | 97.5% | 75.5% | 57.3% | 38.2% | 111% | 32.2% | 55.4% | 118% | 6.25% (active) | – | – |
| Cn1cc(-c2nc(N)nnc2-c2c[nH]c3ccc(Br)cc23)c2cccnc21 | 33.2% | 23.1% | 31.3% | 52.7% | 39.5% | 59.9% | – | – | 59.9% | 30.5% | 67.4% | 49.8% | 48.9% | 90.4% | 50.6% | 47.9% | 131% | – | 26.3% | 27.5% |
